# An excerpt weighted towards active compounds, which were near 1.4% of everything screened.
# PriA SSB inh = inhibitors of Klebsiella pneumoniae PriA binding to SSB C-terminal tail; hit rate 0.6% among 430,000; AID 1272365; AlphaScreen SSBct-PriA binding, biotinylated peptide; inhibition, % at 33 µM; in the data active = inhibition mostly above about 37%, no sharp cut-off; inactive = mostly below about 20%;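 also: plate controls were negative control peptide for no effect and reference peptide for full effect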
# FadD28 FP inh = inhibitors of Mycobacterium tuberculosis FadD28 bisubstrate binding | FadD28 bisubstrate probe binding, fluorescence polarization | inhibition, % at 12.5 µM | hit rate 0.22% among 360,000; in the data active = inhibition above about 8.5%, passing the limit was not always enough
# PrP UTR inh = suppresses PrP 5' UTR mRNA reporter expression; cell-based PrP 5' UTR mRNA reporter, plate reader; inhibition, % (concentration not given with the values); hit rate 0.35% among 340,000; AID 488862; in the data active = inhibition above about 52%; also: 0 = median of the neutral control wells
# PrPC TRFRET = reduces human prion protein on the cell surface | cell surface PrPC, TR-FRET read-out | inhibition, % at 13.8 µM | hit rate 0.43% among 370,000 | AID 720596; in the data active = inhibition above about 24%; also: 0% = median of the test wells and 100% = reference compound wells
# BH1578 lux ind = inducers of Vibrio cholerae quorum light production without autoinducers; hit rate 0.16% among 350,000; V. cholerae BH1578 lux reporter, luminescence, 6 h; activation, % at 18.7 µM; AID 588436; in the data active = activation mostly above about 9.7%, no sharp cut-off
# An asterisk follows results filed as active; i = inactive; · = not tested or not shown; + = active, no number; ! = not confirmed by another sample.
SMILES,PriA SSB inh,FadD28 FP inh,PrP UTR inh,PrPC TRFRET,BH1578 lux ind
Cc1cccc(C)c1N=C1NN=C(c2ccccc2F)CS1,15,-2,-45,-4,i
COc1ccc(C=NNc2cc(C)nc3ccc(OC)cc23)c(OC)c1,41*,·,·,·,·
CCOC(=O)N1CCN(C(=O)c2cc(C)no2)CC1,98*,-2,-23,-6,0
COc1cc(N)c2ncccc2c1,47*,·,·,·,·
Cn1cnc(S(=O)(=O)N2CC(S(=O)(=O)C3CCCCC3)C2)c1,9,·,·,·,·
O=C(/C=C/c1ccccc1Cl)Nc1nnc(C2CCCO2)o1 (stereo unspecified),7,·,·,·,·
CCN(CCCNc1cc2c(c(N)c1S(=O)(=O)O)C(=O)c1ccccc1C2=O)c1ccccc1,·,29*,·,-38,-1
O=C(Nc1ccc2c(c1)N(C(=O)C1CC1)CC2)c1ccc(F)cc1Cl,8,·,·,·,·
COC(=O)c1ccccc1NC(=O)c1ocnc1C,-8,·,·,·,·
COc1ccc(C(=O)C=CNc2c(C)n(C)n(-c3ccccc3)c2=O)cc1OC,-2,·,·,·,·
Oc1c(C2=NCCNC(C(F)(F)F)=C2)ccc2ccccc12,45*,2,-111,-13,0
O=C(Nc1nc(-c2ccccn2)cs1)c1cccc(F)c1,120*,·,·,·,·
CCCNC(=O)C(=O)NCCc1ccc2c(c1)CCCN2CCC,3,·,·,·,·
CC(=O)c1cccc(NC(=O)COC(=O)COc2ccc(Cl)cc2)c1,-11,-3,-25,-5,0
COc1ccc(Cl)cc1C(=O)NCC(c1ccc2c(c1)CCN2C)N(C)C (stereo unspecified),6,·,·,·,·
CCCCCCCC/C=C\CCCCCCCC(=O)NCCO,-12,15*,-7,-7,i
CCCCn1c(NS(=O)(=O)c2ccc(Cl)cc2)c(C(=O)OCC)c2nc3ccccc3nc21,68*,·,·,·,·
COc1ccc(S(=O)(=O)/N=C2/NC(=O)/C(=C/c3ccco3)S2)cc1,·,20*,-14,5,0
O=C1C[C@H](c2nc3ccccc3[nH]2)CN1c1ccccc1Br,0,·,·,·,·
CCCN1CCCc2cc(CCNS(=O)(=O)Cc3ccccc3)ccc21,94*,·,·,·,·
COc1cc(OC)c(OC)cc1CCC(C)NCCC(c1ccccc1)c1ccccc1 (stereo unspecified),42*,-4,-6,-19,-1
Cc1cc(/C=C2\C(=O)NC(=O)N(Cc3ccccc3)C2=O)c(C)n1-c1ccc(Cl)c(C(=O)O)c1,-7,16*,-26,0,i
O=C(NCCCn1ccnc1)Nc1cccc(Cl)c1,74*,-4,-22,2,i
Cc1ccc2oc(C(=O)N(Cc3ccc(N(C)C)cc3)CC3CCCO3)c(C)c2c1 (stereo unspecified),16,-1,-13,-1,i
CCCN(CCC)S(=O)(=O)c1ccc(C(=O)N2CCc3ccccc3C2)cc1,-12,·,·,·,·
SMILES,PriA SSB inh,FadD28 FP inh,PrP UTR inh,PrPC TRFRET,BH1578 lux ind
COc1ccccc1/C=C/C=NNC(=O)Cc1cccn1C,5,·,·,·,·
Cc1sc2ncn(CC(=O)NCCCC(=O)N3CCC(C(N)=O)CC3)c(=O)c2c1C,1,0,-8,-3,0
COc1ccc(NC(=O)c2cc3c(-c4ccc(OC)c(OC)c4)nn(C)c3s2)cc1OC,16,26*,-24,2,0
O=C(NCc1ccccn1)Nc1cc(Cl)ccc1Cl,1,-3,-29,-1,-2
O=C(CN1C(=O)NC2(CCOc3ccccc32)C1=O)c1ccc(Cl)cc1 (stereo unspecified),-16,16*,-30,-6,i
O=C(Nc1ccn(Cc2c(F)c(F)cc(F)c2F)n1)c1ccc(COc2ccccc2Cl)cc1,-11,-3,18,·,i
Cc1ccc(N2CCn3c2nnc(C(=O)NCCc2c[nH]c4ccccc24)c3=O)cc1,-1,·,·,·,·
O=C(Nc1ncc(-c2ccc(Br)cc2)s1)c1sc2ccccc2c1Cl,-8,·,·,·,·
Cc1ccc(NC(=O)Nc2cnc(N3CCN(c4ccccn4)CC3)nc2)cc1Cl,-9,·,·,·,·
CN(CCO)c1ccc(C=NNc2ccc([N+](=O)[O-])cc2S(=O)(=O)Nc2ccccc2C(=O)O)cc1,40*,32*,·,-10,i
COc1cc(OC)c(-c2c3cc(O)c(=O)cc-3oc3cc(O)c(O)cc23)cc1OC,17,39*,-33,-19,i
COCCN1CCCc2ccc(NC(=O)c3cccc(Br)c3)cc21,56*,·,·,·,·
Cc1ccc(OC2CCN(C(=O)Cc3ccccc3Cl)CC2)nn1,7,·,·,·,·
Cc1cccc(N2CCN(C(=O)c3cc(S(=O)(=O)N4CCOCC4)cn3C)CC2)c1C,-8,-1,-18,0,0
O=c1c2ccccc2n(Cc2nc(-c3ccccc3Cl)no2)c(=O)n1CCc1ccccc1,-7,·,·,·,·
Cc1cc(=O)[nH]c(-n2nc(C)cc2N)n1,96*,·,·,·,·
O=c1cc(-c2ccccc2Cl)oc2c(NS(=O)(=O)c3cc(Cl)cc(Cl)c3O)ccc(O)c12,2,13*,-6,·,0
Cn1cc(C(=O)C(=O)NC2CC2)c2ccccc21,-2,0,-9,2,-3
Cc1nc(N(C)C)nc(C)c1NC(=O)c1ccc(Oc2ncccn2)cc1,-5,·,·,·,·
CCC(C)n1c(=O)c2sccc2n2c(CCCC(=O)N3CCC(C(N)=O)CC3)nnc12 (stereo unspecified),43*,2,-6,0,i
Cc1ccc(/C=C/S(=O)(=O)NCc2nc(C)no2)cc1,-22,·,·,·,·
COc1ccc(OC)c(Nc2nc(CC(=O)Nc3ccc(C)cc3)cs2)c1,31*,·,·,·,·
CCN1CCCc2cc(CCNC(=O)c3ccc(Br)o3)ccc21,+!,·,·,·,·
O=C(O)CC(NC(=O)C1c2ccccc2Oc2ccccc21)c1ccc(OC2CCCC2)cc1 (stereo unspecified),-6,-3,-1,14,i
CC1=CC(=O)C(C(C)C)=C/C1=C(\c1cc(C(C)C)c(O)cc1C)c1ccccc1S(=O)(=O)O,59*,·,·,·,·
SMILES,PriA SSB inh,FadD28 FP inh,PrP UTR inh,PrPC TRFRET,BH1578 lux ind
COCCn1cc(NC(=O)Nc2cc(C)ccc2OC)c2ccccc21,37*,·,·,·,·
CCS(=O)(=O)N1CCc2nc(-c3ccccc3)sc2C1,91*,-3,-57,-2,-6
COc1ccc(Nc2c([N+](=O)[O-])ccc3c2=NC2(CCCCC2)N=3)cc1,76*,1,-10,-9,i
Cc1ccccc1NC(=O)c1ccc(Nc2c([N+](=O)[O-])cc([N+](=O)[O-])c3ccccc23)cc1,48*,0,-21,-16,-1
COc1cccc2cc(-c3nnc(NC(=O)c4cccc(S(C)(=O)=O)c4)o3)oc12,90*,·,·,·,·
Oc1ccc(CNc2ncccn2)c2cccnc12,76*,·,·,·,·
O=[N+]([O-])c1ccc(O)c(C=Nc2cccc3ncccc23)c1,68*,-1,3,-3,i
CCOC(=O)CSc1nnc(CNC(=O)c2ccc(OC)cc2)n1Cc1ccccc1,3,-6,-22,5,0
Cc1onc(-c2c(F)cccc2Cl)c1C(=O)Nc1nccs1,-17,-2,-14,-3,i
COc1cc2ccccc2cc1C(=O)N(CCN(C)C)c1nc2c(F)cc(F)cc2s1,10,-5,-28,-2,0

# From PubChem BioAssay
